The record followed here is PubChem BioAssay.

Molecules are shown by their SMILES. The source made the active and inactive calls. No stated cut-off is given here; in the data, active means inhibition above about 28%; inactive means the rest.

The assay can be described thus: StAR promoter reporter inhibitors, counter-screen for LRH-1 inverse agonist project, cell-based, luminescence, high throughput (AID 651611). To be noted: StAR promoter luciferase reporter counterscreen, at 3.6 µM, hits give high values. Background: The purpose of a counterscreen is to sort out artefacts and off-target activity.
In the case of `COc1ccc(-n2c(SCC(=O)NCc3ccco3)nc3sc4c(c3c2=O)CCN(C)C4)cc1`, the inhibition – broadly, the relative decrease from the control value, in per cent – is -6.62% (inactive).
On to `Cc1nn(Cc2ccc(Cl)cc2)c(C)c1NC(=O)c1noc2c1CCCCC2`, for which the inhibition is 21% (inactive).
`O=C(CSc1n[nH]c(-c2ccccc2)n1)Nc1ccc(F)cc1F`: the inhibition is 5.84% (inactive).
Regarding `CCOc1ccc(CCNC(=O)COC(=O)CCC(=O)c2cccs2)cc1OCC`, the inhibition was -0.72% (inactive).
For `O=C(COC(=O)c1ccc(S(=O)(=O)N2CCCC2)cc1)Nc1ccc(N2CCOCC2)cc1` the value was 18.1% (inactive); for `COc1cc(/C=C2/SC(=Nc3ccc(O)cc3)NC2=O)ccc1O`, 38.7% (active).
For `COc1ccc(CCNC(=O)COC(=O)C23CC4CC(CC(C4)C2)C3)cc1` the value was 17.5% (inactive).
In the case of `Cc1cc(-c2nn3c(-c4ccccc4)nnc3s2)c2ccccc2n1`, the inhibition is 7.3% (inactive).
For the compound `NC(=S)N/N=C/c1ccc(-n2nncc2-c2ccc(Cl)cc2)cc1`, the inhibition is 12% (inactive).
On to `COC(=O)c1ccc([C@H](NC(=O)c2ccco2)[C@]2(C)C[C@H]2C2CCCCC2)cc1`, for which the inhibition was 4.8% (inactive).
Regarding `O=C(CN(Cc1ccccc1)C(=O)CCl)c1cccc(Br)c1`, the inhibition is 19% (inactive).
Take `CCC(=O)N1CCN(c2ccc(NC(=O)c3ccc([N+](=O)[O-])o3)cc2)CC1`: the inhibition is 17.6% (inactive).
Turning to `CN(CCc1ccccc1)C(=O)c1ccc(NC(=O)Cc2ccc(NC(=O)C3CCCN(C(=O)CCc4ccccc4)C3)cc2)cc1` (stereo not given), the inhibition is 30.9% (active).
In the case of `O=C(NCc1ccco1)c1ccc([N+](=O)[O-])o1`, the inhibition was 7.6% (inactive).
As for `CCOC(=O)c1c2c(n(Cc3ccccc3)c1C)C(=O)C(=O)c1ccccc1-2`, the inhibition is 48.7% (active).
Take `COC(=O)CNc1nc(-c2cccnc2)nc2ccccc12`: the inhibition is 16.8% (inactive).
Take `COc1ccc(NC(=O)CSc2sc3c(O)cc(=O)[nH]c3c2C#N)c(OC)c1`: the inhibition was 1.46% (inactive).
Under `COc1ccc(O)c(/C=N/Nc2nc(Nc3ccccc3)nc(-n3nc(C)cc3C)n2)c1` stands 21.3% (inactive); under `CC(=O)Nc1ccc(NC(=O)CSc2nnc(-c3cc4ccccc4o3)n2C)cc1`, -0.36% (inactive).
For `Cc1cc(OCC(=O)Nc2nccs2)c2c(C)cc(=O)oc2c1`, the inhibition is 16.2% (inactive).
For `O=C(NCc1cccc(C(F)(F)F)c1)c1cc(-c2ccccc2)nn1CC1CC(c2cccnc2)=NO1` (stereo not given) the value was 13% (inactive).
In the case of `O=C(CSc1nnc(CNC(=O)c2ccccc2F)o1)Nc1ccc2c(c1)OCCO2`, the inhibition is 10.5% (inactive).
Under `CN(CC(=O)Nc1ccc(N2CCOCC2)cc1)CC(=O)Nc1ccc(N2CCOCC2)cc1` stands 4.02% (inactive); under `C#Cc1cccc(Nc2nc(NC(C)C)nc3ccsc23)c1`, 17.7% (inactive).
For the compound `C=CCn1c(SCC(=O)Nc2ccccc2C)nc(O)cc1=O`, the inhibition is 9.34% (inactive).
For the compound `Cc1cc(N2CCN(c3nc4ccccc4s3)CC2)n2ncnc2n1`, the inhibition is 21.5% (inactive).
Take `CC1(C)CC(=O)C=C(c2ccc3ncccc3c2)C1`: the inhibition is 13.7% (inactive).
`CCOc1ccc(CCNC(=O)COC(=O)CSc2ccccc2C)cc1OCC`: the inhibition was 2.02% (inactive).
In the case of `O=C(CSc1ccccn1)Nc1nonc1[N+](=O)[O-]`, the inhibition is 10.8% (inactive).
In the case of `Cc1ccc(/C=C2\SC(=S)N(c3c(C)n(C)n(-c4ccccc4)c3=O)C2=O)cc1`, the inhibition is 9.85% (inactive).
Under `CC(=O)Nc1cc(-c2ccc(S(C)(=O)=O)cc2)cn2c(-c3ccc(F)cc3)cnc12` stands 17.4% (inactive); under `O=C1CCN(CCCN2CCC(=O)N(Cc3ccccc3)C2=S)C(=S)N1Cc1ccccc1`, -8.81% (inactive).
Under `Cc1ccc(S(=O)(=O)N2CC(O)CC2C(=O)OCC(=O)Nc2ccc([N+](=O)[O-])cc2C(F)(F)F)cc1C` (stereo not given) stands 18.7% (inactive).
`CC1CCCC(C)N1C(=O)COC(=O)Cc1ccc(Cl)cc1` (stereo not given): the inhibition is -5.45% (inactive).
With `Cc1cccc(OCC(=O)Nc2ccncc2)c1C`, the inhibition was 6.9% (inactive).
With `O=C(CSc1nnc(Cc2cccs2)n1-c1ccccc1)Nc1ccc2c(c1)OCCO2`, the inhibition is -2.83% (inactive).
Consider `CCOCC(=O)Nc1cccc(C(=O)OCC)c1`, for which the inhibition is -6.06% (inactive).
For the compound `COc1ccc(Oc2ccc(NC(=O)c3ccccc3C)cc2)cc1`, the inhibition is 8.67% (inactive).
With `ClCc1ncc(-c2ccc(Cl)cc2)o1`, the inhibition was 15.7% (inactive).
In the case of `CCC(=O)N1CCN(c2ccc(Cl)cc2NC(=O)c2ccc([N+](=O)[O-])o2)CC1`, the inhibition was 22.8% (inactive).
